Test systems include DU-145 prostate; K-562 leukemia; MALME-3M melanoma; MDA-MB-231 breast; RXF 393 renal; SF-268 CNS; SF-295 CNS; SF-539 CNS; UACC-257 melanoma; M14 melanoma; HCT-15 colon; HT29 colon; SNB-75 CNS; SNB-19 CNS; U251 CNS; PC-3 prostate; SK-MEL-5 melanoma; UACC-62 melanoma; LOX IMVI melanoma; SK-MEL-28 melanoma.
What all share (assay): NCI-60 one-dose screen, 48 h (100 = growth as untreated, 0 = no growth, -100 = all killed)
Common to all, as to settings: 10 µM unless noted

Structures are written as SMILES. About 83,000 compounds went through this panel and 20% of them were active in at least one assay; those are over-represented in the sample as a whole.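 96-well plates, one dose, 48 hours. Percent growth reported; active if below 10.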 Values without a mark were called inactive. The source made the active and inactive calls.

Regarding `COc1c2c(c(Br)c3c1C(CCc1ccccc1)N(C)CC3)OCO2` (stereo not given), the growth in the assay with DU-145 prostate was 56.7%; in the assay on K-562 leukemia, 28.1%; in the assay with MALME-3M melanoma it was 63.7%; with MDA-MB-231 breast, 39.9%; in the assay on RXF 393 renal it was 72.9%; in the assay with SF-268 CNS it was 45.7%. The growth was 40.6% in the assay with SF-295 CNS; -8.69% (active) in the assay on SF-539 CNS; 64.9% in the assay on UACC-257 melanoma; 29% in the assay on M14 melanoma; 24.6% in the assay with HCT-15 colon; 16.5% with HT29 colon. Further, the growth in the assay with SNB-75 CNS is 63.8%; in the assay on SNB-19 CNS, 36.8%; with U251 CNS, 43.3%; in the assay with PC-3 prostate it was 41.3%; in the assay with SK-MEL-5 melanoma, 25.3%; with UACC-62 melanoma, 16.3%. Also, the values for the growth in the assay on LOX IMVI melanoma and with SK-MEL-28 melanoma were 6% (active) and 19.2%, respectively.
With `Cn1cc(-c2cc3nc(-c4cn(C)c5ncc(Br)cc45)cc(N)n3n2)c2cc(F)ccc21`, the growth was 0.863% (active) in the assay on DU-145 prostate; 21.9% in the assay with K-562 leukemia; 8.23% (active) with MALME-3M melanoma; -42.1% (active) in the assay with MDA-MB-231 breast; -39.8% (active) in the assay with RXF 393 renal; 57.6% in the assay with SF-268 CNS. Further, the growth is -45.7% (active) with SF-295 CNS; -26.5% (active) in the assay with SF-539 CNS; 24.4% with UACC-257 melanoma; 7.16% (active) with M14 melanoma; 8.7% (active) in the assay on HCT-15 colon; -28.5% (active) in the assay on HT29 colon. Also, the growth with SNB-75 CNS was 24.9%; in the assay on SNB-19 CNS it was 58.3%; in the assay on U251 CNS, -26.1% (active); in the assay with PC-3 prostate, 19.2%; with SK-MEL-5 melanoma, 40.4%; with UACC-62 melanoma, -7.29% (active). The growth is -69.7% (active) in the assay on LOX IMVI melanoma and 22.6% in the assay on SK-MEL-28 melanoma.
For the compound `CN1CCN(C(=O)Oc2cc3c(c4ccccc24)[C@H](CCl)CN3C(=O)c2cc3cc(OCCCN4CCC4)ccc3[nH]2)[C@@H]2CSSC[C@H]21`, the growth with DU-145 prostate is -31.6% (active); with K-562 leukemia it was -4.46% (active); with MALME-3M melanoma it was -55.1% (active); in the assay with MDA-MB-231 breast, -9.52% (active); in the assay on RXF 393 renal, -71.1% (active); in the assay on SF-268 CNS, -10.3% (active). Besides, the growth in the assay on SF-295 CNS was -7.45% (active); with SF-539 CNS, -58.8% (active); with UACC-257 melanoma it was -21% (active); with M14 melanoma it was -74.7% (active); in the assay with HCT-15 colon, 2.11% (active); with HT29 colon it was 2.15% (active). Further, the growth was -64.6% (active) in the assay with SNB-75 CNS; -64.6% (active) in the assay with SNB-19 CNS; -42.8% (active) with U251 CNS; -12.2% (active) with PC-3 prostate; -74.1% (active) with SK-MEL-5 melanoma; -81.9% (active) with UACC-62 melanoma. Besides, the growth with LOX IMVI melanoma was -61.6% (active); with SK-MEL-28 melanoma it was -39.5% (active).
For `FC(F)(F)c1cc2c(Cl)ncnc2n1CCN1CCCCC1`, the growth was 50% with DU-145 prostate; 0.547% (active) in the assay on K-562 leukemia; 86.9% in the assay with MALME-3M melanoma; 38.8% with MDA-MB-231 breast; 80.8% in the assay with RXF 393 renal; 9.33% (active) in the assay with SF-268 CNS. The growth in the assay with SF-295 CNS was 80.9%; in the assay with SF-539 CNS, 73.4%; in the assay with UACC-257 melanoma, 73.6%; in the assay on M14 melanoma, 24.1%; in the assay with HCT-15 colon, -30.7% (active); with HT29 colon it was 56.2%. In addition, the growth was 13.6% in the assay with SNB-75 CNS; -35.3% (active) in the assay with SNB-19 CNS; 81.8% in the assay on U251 CNS; 55.8% in the assay on PC-3 prostate; 83.2% with SK-MEL-5 melanoma; 50.8% in the assay with UACC-62 melanoma. Further, the growth with LOX IMVI melanoma was -88.8% (active); in the assay on SK-MEL-28 melanoma it was 52.5%.
On to `Cc1cc(Cl)ccc1NC(=O)Nc1ccc(-c2ccc3c(c2)NC(=O)/C3=C\c2ccc[nH]2)cc1`, for which the growth with DU-145 prostate is 96.3%; in the assay with K-562 leukemia it was 83.3%; in the assay on MALME-3M melanoma, 99.9%; in the assay on MDA-MB-231 breast it was 108%; in the assay with RXF 393 renal, 122%; with SF-268 CNS it was 109%. The growth in the assay with SF-295 CNS is 105%; in the assay on SF-539 CNS, 91.9%; in the assay with UACC-257 melanoma, 117%; in the assay with M14 melanoma, 108%; with HCT-15 colon, 92.6%; with HT29 colon it was 109%. Besides, the growth in the assay on SNB-75 CNS is 99.4%; in the assay on SNB-19 CNS, 94.5%; in the assay on U251 CNS, 103%; in the assay with PC-3 prostate it was 104%; in the assay on SK-MEL-5 melanoma, 106%; in the assay on UACC-62 melanoma, 98.5%. Besides, the growth in the assay on LOX IMVI melanoma was 101%; with SK-MEL-28 melanoma, 114%.
As for `Cc1ccc(-c2cc(-c3ccccc3)[nH]c(=O)c2C#N)cc1`, the growth was 97.3% in the assay with DU-145 prostate; 74.4% with K-562 leukemia; 106% in the assay with MALME-3M melanoma; 83.8% with MDA-MB-231 breast; 101% with RXF 393 renal; 92.9% in the assay on SF-268 CNS. Moreover, the growth in the assay with SF-295 CNS is 90.4%; in the assay on SF-539 CNS it was 81.9%; in the assay on UACC-257 melanoma, 101%; with M14 melanoma, 111%; in the assay on HCT-15 colon, 71%; in the assay on HT29 colon, 114%. Further, the growth in the assay on SNB-75 CNS was 99.4%; with SNB-19 CNS, 84.3%; in the assay with U251 CNS, 90.8%; with PC-3 prostate, 83.7%; with SK-MEL-5 melanoma it was 90%; with UACC-62 melanoma, 84.6%. In addition, the growth in the assay on LOX IMVI melanoma is 83%; in the assay with SK-MEL-28 melanoma, 109%.
Regarding `COC(=O)c1ccc(-c2c(-c3ccccc3)c(F)c3oc(C(=O)OC)c(N)c3c2-c2ccccc2)cc1`, the growth in the assay on DU-145 prostate was 104%; in the assay on K-562 leukemia, 85.1%; in the assay on MALME-3M melanoma, 99.9%; in the assay with MDA-MB-231 breast, 99.3%; in the assay with RXF 393 renal, 95.6%; in the assay with SF-268 CNS, 91.6%. Also, the growth in the assay with SF-295 CNS is 89.7%; with SF-539 CNS, 90%; with UACC-257 melanoma, 111%; in the assay with M14 melanoma, 98.2%; in the assay on HCT-15 colon, 77%; in the assay on HT29 colon, 102%. Further, the growth in the assay with SNB-75 CNS was 95.7%; with SNB-19 CNS, 80.2%; with U251 CNS, 82.2%; in the assay on PC-3 prostate, 92.1%; with SK-MEL-5 melanoma it was 99.4%; in the assay on UACC-62 melanoma it was 82.8%. Also, the growth with LOX IMVI melanoma is 81.6%; in the assay on SK-MEL-28 melanoma it was 98.9%.
On to `COc1ccc(N=Nc2c(N)nn3c(-c4ccc5c(c4)C=S=C5)ccnc23)cc1`, for which the growth was 35.4% in the assay on DU-145 prostate; 15.4% in the assay with K-562 leukemia; 43.9% in the assay on MALME-3M melanoma; 25% with MDA-MB-231 breast; 12.2% with RXF 393 renal; 67.7% in the assay with SF-268 CNS. For the same compound, the growth in the assay with SF-295 CNS was 33.8%; in the assay with SF-539 CNS, 22.6%; in the assay with UACC-257 melanoma, 85.3%; with M14 melanoma, 58.9%; in the assay with HCT-15 colon, 18.2%; in the assay with HT29 colon it was 47.6%. The growth in the assay on SNB-75 CNS is 35.6%; in the assay with SNB-19 CNS, 59.7%; in the assay with U251 CNS, 34.5%; with PC-3 prostate it was 25%; in the assay with SK-MEL-5 melanoma, 16.9%; in the assay on UACC-62 melanoma it was 38%. For the same compound, the results for the growth with LOX IMVI melanoma and with SK-MEL-28 melanoma were 13% and 63.1%, respectively.

Source of the values: PubChem BioAssay (NCI).
